In PubChem BioAssay (NCI):
“And” between values parts separate entries of the source, which are not always exact repeats. Equal values may be shown once. Compounds without any hit were thinned out: in the full panel of roughly 79,000, 15% have a hit. Some compounds were tested as several samples or in several runs, with calls that do not always agree. The source made the active and inactive calls. Rule as the data show it: active = growth inhibition above about 70%; inactive = the rest.

Key:
[1] = NCI Yeast Anticancer Drug Screen. Data for the rad50 strain (AID 155);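 also: 0% = growth of vehicle-only cultures of the same strain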; conditions: S. cerevisiae rad50 strain growth inhibition, stronger effect = higher value
How it was run: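 Cells are treated with compound, grown, and their growth is then scored against vehicle-only cultures of the same repair-deficient yeast strain.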

[2] = NCI Yeast Anticancer Drug Screen. Data for the mec2-1 strain (AID 157); conditions: S. cerevisiae mec2-1 strain, stronger effect = higher value
How it was run: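 Mutant yeast (mec2-1) grown with compound; growth inhibition relative to vehicle control reported.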

[3] = NCI Yeast Anticancer Drug Screen. Data for the sgs1 mgt1 strain (AID 161);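 also: 0% = growth of cultures given vehicle only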; conditions: S. cerevisiae sgs1 mgt1 strain, stronger effect = higher value
How it was run: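 This yeast growth screen uses a strain with defined DNA-repair lesions; compound-treated growth is compared with vehicle-treated growth.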

[4] = NCI Yeast Anticancer Drug Screen. Data for the cln2 rad14 strain (AID 165);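 also: 0% = growth equal to vehicle treated cultures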; conditions: S. cerevisiae cln2 rad14 strain, stronger effect = higher value
How it was run: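 Readout is yeast growth inhibition versus vehicle-treated controls, using a strain with cln2 and rad14 alterations exposed to compound.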

[5] = NCI Yeast Anticancer Drug Screen. Data for the bub3 strain (AID 167); conditions: S. cerevisiae bub3 mutant strain, stronger effect = higher value
How it was run: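 Part of a panel of yeast mutants defective in DNA damage repair or cell cycle regulation. Each strain is grown with compound, and inhibition is calculated relative to solvent-treated cultures.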

[6] = NCI Yeast Anticancer Drug Screen. Data for the mlh1 rad18 strain (AID 175); conditions: S. cerevisiae mlh1 rad18 strain growth inhibition, stronger effect = higher value
How it was run: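 Genetically defined yeast (DNA repair-deficient) exposed to compounds; growth inhibition determined relative to vehicle.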

[7] = at 5.0 µM (retest, dose inferred, filed as 0.5)
[8] = at 50.0 µM (retest, dose inferred, filed as 5.0)

| Structure (SMILES) | growth inhibition [1, 7] | growth inhibition [1, 8] | growth inhibition ([1]; at 50.0 µM) | growth inhibition [2, 7] | growth inhibition [2, 8] | growth inhibition ([2]; at 50.0 µM) | growth inhibition [3, 7] | growth inhibition [3, 8] | growth inhibition ([3]; at 50.0 µM) | growth inhibition [4, 7] | growth inhibition [4, 8] | growth inhibition ([4]; at 50.0 µM) | growth inhibition [5, 7] | growth inhibition [5, 8] | growth inhibition ([5]; at 50.0 µM) | growth inhibition [6, 7] | growth inhibition [6, 8] | growth inhibition ([6]; at 50.0 µM) |
| --- | --- | --- | --- | --- | --- | --- | --- | --- | --- | --- | --- | --- | --- | --- | --- | --- | --- | --- |
| CC[N](CC)[Ge]([CH2]C)[CH2]C.C[CH2][Ge]([CH2]C)[CH2]C | 40% (inactive) | 99% (active) | 87% (active) | 19% (inactive) | 100% (active) | 90.3% (active) | 32% (inactive) | 99% (active) | 90% (active) | 54% (inactive) | 98% (active) | 92.5% (active) | 24% (inactive) | 99% (active) | 90% (active) | 37% (inactive) | 99% (active) | 92.3% (active) |
| CCN(CC)Cc1cc2[nH]c3c4ccc(Cl)cc4ncc3c2cc1OC (tested in a mixture with another compound) | 3% (inactive) | 71% (active) | 59.4% (inactive) and 65% (inactive) | 2% (inactive) | 58% (inactive) | 38.8% (inactive) and 66% (inactive) | 0% (inactive) | 48% (inactive) | 55.1% (inactive) and 74.2% (active) | -2% (inactive) | 47% (inactive) | -1.65% (inactive) and 29.1% (inactive) | 4% (inactive) | 58% (inactive) | 44.8% (inactive) and 48.6% (inactive) | 3% (inactive) | 74% (active) | 64.3% (inactive) and 77.5% (active) |
| Cc1cc(N)c(S)cc1C | 6% (inactive) and -2% (inactive) | 25% (inactive) and 28% (inactive) | 65.1% (inactive) and 25.8% (inactive) | -8% (inactive) and 0% (inactive) | 25% (inactive) and 31% (inactive) | 19.9% (inactive) and 24.2% (inactive) | 1% (inactive) | 44% (inactive) and 37% (inactive) | 21.3% (inactive) and 50.4% (inactive) | -1% (inactive) and -7% (inactive) | 2% (inactive) and 7% (inactive) | -50% (inactive) and 30.4% (inactive) | -2% (inactive) and 1% (inactive) | 59% (inactive) and 47% (inactive) | 42.9% (inactive) and 75.5% (active) | 2% (inactive) and -2% (inactive) | 70% (active) and 40% (inactive) | 59.8% (inactive) and 77% (active) |
| CC(=O)OC1OC(CI)C(OC(C)=O)C(OC(C)=O)C1OC(C)=O (configuration not stated) | 1% (inactive) | 38% (inactive) | 16.1% (inactive) and 5.95% (inactive) | -1% (inactive) | 21% (inactive) | 17% (inactive) and 12.6% (inactive) | -3% (inactive) | 19% (inactive) | 4.55% (inactive) and -11.6% (inactive) | 2% (inactive) | 49% (inactive) | 17.1% (inactive) and 5.75% (inactive) | -5% (inactive) | 69% (inactive) | 19.8% (inactive) and 94% (active) | -1% (inactive) | 25% (inactive) | 24.4% (inactive) and 9.3% (inactive) |
| CCCCCCCCCCCCCCCCCC(=O)NCCO | -3% (inactive) | -6% (inactive) | -12.3% (inactive) and 16.8% (inactive) | -1% (inactive) | -5% (inactive) | -6.6% (inactive) and -7.3% (inactive) | 0% (inactive) | -4% (inactive) | -20.2% (inactive) and -8.5% (inactive) | 1% (inactive) | -8% (inactive) | -23.9% (inactive) and 37.4% (inactive) | 4% (inactive) | 7% (inactive) | -3.75% (inactive) and 1.55% (inactive) | 0% (inactive) | -8% (inactive) | 3.7% (inactive) and 10.8% (inactive) |
| NNc1nc2ccccc2s1 | 14% (inactive) | 34% (inactive) | 1.3% (inactive) and 47.8% (inactive) | 10% (inactive) | 32% (inactive) | -37% (inactive) and 42.6% (inactive) | 2% (inactive) | 38% (inactive) | 4.4% (inactive) and 72.5% (active) | 8% (inactive) | 3% (inactive) | 0.55% (inactive) and 8.6% (inactive) | 19% (inactive) | 45% (inactive) | 9.15% (inactive) and 89.6% (active) | 37% (inactive) | 64% (inactive) | -7.35% (inactive) and 88.2% (active) |
| CC(=O)Nc1cc(C)ccc1C | 1% (inactive) | -3% (inactive) | -36.6% (inactive) and -46.2% (inactive) | -2% (inactive) | 0% (inactive) | 15.4% (inactive) and -28.3% (inactive) | 0% (inactive) | -3% (inactive) | -1.25% (inactive) and -9.15% (inactive) | -3% (inactive) | 4% (inactive) | 51.8% (inactive) and 34.4% (inactive) | 0% (inactive) | -3% (inactive) | 42.2% (inactive) and -9.35% (inactive) | 3% (inactive) | -4% (inactive) | -36.9% (inactive) and -2% (inactive) |
| Nc1ncnc(N)c1N=O | -19% (inactive) | 1% (inactive) | 39% (inactive) and 21.6% (inactive) | -13% (inactive) | -3% (inactive) | 32.5% (inactive) and 4.05% (inactive) | 5% (inactive) | 3% (inactive) | 67.5% (inactive) and 35.1% (inactive) | 11% (inactive) | 28% (inactive) | 39.3% (inactive) and 31.2% (inactive) | -2% (inactive) | 54% (inactive) | 62.6% (inactive) and 53.2% (inactive) | -3% (inactive) | 15% (inactive) | 34.5% (inactive) and 26.6% (inactive) |
| c1cc2c3c(c1)c1cc4c(cc1c[n+]3CC2)OCO4 | 14% (inactive) | 38% (inactive) | 89.9% (active) | 23% (inactive) | 36% (inactive) | 92.5% (active) | 25% (inactive) | 41% (inactive) | 92.1% (active) | 13% (inactive) | 18% (inactive) | 90.8% (active) | 2% (inactive) | 20% (inactive) | 90.8% (active) | 25% (inactive) | 51% (inactive) | 90.9% (active) |
| O=C(O)c1ccc(C(c2ccccc2)c2ccccc2)cc1 | -19% (inactive) | 100% (active) | 97% (active) | 10% (inactive) | 100% (active) | 97.2% (active) | 11% (inactive) | 99% (active) | 98% (active) | -11% (inactive) | 99% (active) | 96.3% (active) | -1% (inactive) | 99% (active) | 98.3% (active) | 8% (inactive) | 99% (active) | 98% (active) |
| CC1=C(C(=O)Nc2c(C)cccc2C)C(c2ccc3c(c2)OCO3)C(C(=O)Nc2c(C)cccc2C)=C(C)N1 | 25% (inactive) | 25% (inactive) | 81.9% (active) | 19% (inactive) | 19% (inactive) | 86.9% (active) | 4% (inactive) | 4% (inactive) | 85.7% (active) | 16% (inactive) | 16% (inactive) | 79.5% (active) | 6% (inactive) | 6% (inactive) | 87.5% (active) | 7% (inactive) | 7% (inactive) | 82.7% (active) |
| CC(=O)OCC1OC(n2c(C)c(C(C)=O)c(-c3ccco3)c(C#N)c2=S)C(OC(C)=O)C(OC(C)=O)C1OC(C)=O (configuration not stated) | -7% (inactive) | -3% (inactive) | -9.45% (inactive) and 32.2% (inactive) | 2% (inactive) | 1% (inactive) | -26.9% (inactive) and 56.2% (inactive) | 2% (inactive) | 13% (inactive) | -4.95% (inactive) and 74.4% (active) | 6% (inactive) | 22% (inactive) | -13.6% (inactive) and 40.8% (inactive) | -4% (inactive) | 9% (inactive) | -25.4% (inactive) and 42.4% (inactive) | -29% (inactive) | 12% (inactive) | 3.55% (inactive) and 45% (inactive) |
| CC(C)Oc1ccc(Nc2ccccc2)cc1 | -2% (inactive) | 61% (inactive) | -1.65% (inactive) and 37% (inactive) | -9% (inactive) | 15% (inactive) | -2.9% (inactive) and 50.2% (inactive) | -1% (inactive) | 43% (inactive) | -8.3% (inactive) and 56.8% (inactive) | 0% (inactive) | -18% (inactive) | -21.6% (inactive) and 36.1% (inactive) | 42% (inactive) | 62% (inactive) | -16.4% (inactive) and 33.5% (inactive) | -4% (inactive) | 20% (inactive) | -9.65% (inactive) and 40.1% (inactive) |
| O=C1NC(=O)c2cc([N+](=O)[O-])ccc21 | -9% (inactive) | 12% (inactive) | 6.65% (inactive) and 0.9% (inactive) | 0% (inactive) | 4% (inactive) | -21.9% (inactive) and 3.5% (inactive) | -2% (inactive) | 8% (inactive) | 5.35% (inactive) and 17% (inactive) | -5% (inactive) | -5% (inactive) | -1.95% (inactive) and 55% (inactive) | 0% (inactive) | 13% (inactive) | -0.35% (inactive) and 34.4% (inactive) | -4% (inactive) | 12% (inactive) | 11.3% (inactive) and -14.6% (inactive) |
